# Data as given in PubChem BioAssay AID743320 (Broad Institute, 2014).
# Potency and affinity values are given separately. The source made the active and inactive calls.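 Rule for the calls: active = signal drop whose fitted half-maximal potency is at most twice the top valid dose tested; inconclusive = flat curve inhibiting 30 to 70 percent, or a poor fit; inactive = the rest.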
# Molecular target: Endoplasmic reticulum aminopeptidase 2 (Homo sapiens) (UniProt Q6P179)
# Assay: ERAP2 aminopeptidase inhibitors, dose response, selectivity assay for selective ERAP1 modulator project, biochemical, fluorescence plate reader, cherry-picked, set 2 (AID 743320)
# Details: recombinant ERAP2, Arg-AMC fluorescence, 1 h; series mostly up to 11 µM
# Chain of Endoplasmic reticulum aminopeptidase 2 (Homo sapiens) (Q6P179 whole entry, looked up): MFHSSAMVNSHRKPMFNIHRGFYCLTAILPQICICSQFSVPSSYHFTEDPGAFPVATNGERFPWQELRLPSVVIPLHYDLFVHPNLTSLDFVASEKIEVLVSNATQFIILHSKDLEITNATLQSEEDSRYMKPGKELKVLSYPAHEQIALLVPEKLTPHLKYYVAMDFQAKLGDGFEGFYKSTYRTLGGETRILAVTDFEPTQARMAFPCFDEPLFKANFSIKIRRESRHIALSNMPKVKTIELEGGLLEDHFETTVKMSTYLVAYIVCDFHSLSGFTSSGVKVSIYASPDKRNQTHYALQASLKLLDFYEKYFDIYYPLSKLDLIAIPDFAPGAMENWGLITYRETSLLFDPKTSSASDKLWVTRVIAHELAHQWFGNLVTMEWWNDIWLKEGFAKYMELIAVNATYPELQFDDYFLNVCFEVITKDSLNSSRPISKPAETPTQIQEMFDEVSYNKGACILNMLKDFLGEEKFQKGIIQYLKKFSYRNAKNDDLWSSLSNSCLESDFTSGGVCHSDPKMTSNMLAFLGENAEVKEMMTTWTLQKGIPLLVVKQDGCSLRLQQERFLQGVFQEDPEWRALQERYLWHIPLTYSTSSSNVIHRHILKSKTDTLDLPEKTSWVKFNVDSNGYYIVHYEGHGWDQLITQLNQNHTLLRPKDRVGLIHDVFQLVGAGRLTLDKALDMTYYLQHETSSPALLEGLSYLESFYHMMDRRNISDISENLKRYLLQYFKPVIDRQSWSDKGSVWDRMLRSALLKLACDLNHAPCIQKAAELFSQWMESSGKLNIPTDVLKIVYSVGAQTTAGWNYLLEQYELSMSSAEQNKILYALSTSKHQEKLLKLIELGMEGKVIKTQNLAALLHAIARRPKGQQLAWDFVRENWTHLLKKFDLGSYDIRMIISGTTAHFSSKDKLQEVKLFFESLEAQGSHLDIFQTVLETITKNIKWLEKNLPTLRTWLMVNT
row,SMILES,outcome
1,O=C(CSc1cn[nH]n1)Nc1cccc(C(=O)O)c1,inactive
2,O=C(O)c1ccccc1NS(=O)(=O)c1cccc(-n2sc3ccccc3c2=O)c1,inactive
3,CCCN(C)C[C@@H]1OCCCC[C@@H](C)Oc2ccc(NS(=O)(=O)c3ccc(C)cc3)cc2C(=O)N([C@@H](C)CO)C[C@@H]1C,inactive
4,NC(=NCCc1c[nH]c2ccccc12)NS(=O)(=O)c1cc(F)ccc1F,inactive
5,N#Cc1c(N)n(CCNC(=O)c2ccccc2)c2nc3ccccc3nc12,inactive
6,CCCN(C)C[C@@H]1OCCCC[C@H](C)Oc2ccc(NC(=O)Nc3ccc(F)cc3)cc2C(=O)N([C@H](C)CO)C[C@@H]1C,inactive
7,C[C@H]1CN([C@@H](C)CO)C(=O)c2cccc(NC(=O)Nc3ccc(F)cc3)c2O[C@@H]1CN(C)C(=O)Nc1ccc2c(c1)OCO2,inactive
8,Cc1ccccc1-c1ccc2c(c1)O[C@@H](CN(C)Cc1ccc(C(=O)O)cc1)[C@@H](C)CN([C@@H](C)CO)S2(=O)=O,inactive
9,COC(=O)[C@H]1[C@H](CO)[C@H]2Cn3c(ccc(-c4ccncc4)c3=O)[C@H]2N1Cc1ccccc1F,inactive
10,C[C@H]1CN([C@@H](C)CO)C(=O)c2cccc(NC(=O)Nc3ccc(C(F)(F)F)cc3)c2O[C@@H]1CN(C)C,inactive
11,O=C(C[C@@H]1CC[C@@H]2[C@H](COC[C@H](O)CN2C(=O)Nc2cccc(Cl)c2)O1)N1CCCCC1,inactive
12,COc1ccc(CN(C)C[C@@H]2OCCCC[C@H](C)Oc3ccc(NS(=O)(=O)c4cccs4)cc3C(=O)N([C@H](C)CO)C[C@@H]2C)cc1,inactive
